An excerpt weighted towards active compounds, which were near 19% of everything screened.
IL-1B inflam inh = blocks inflammasome-driven IL-1 beta release; THP-1 LPS/ATP IL-1B secretion, AlphaLISA, 16 h; stronger effect = lower value; activity change, % at 57.5 µM; hit rate 4.7% among 360,000; AID 743279; in the data active = activity change below about -50%; inconclusive = mostly about -30% to -49%
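THP-1 cells pretreated 1 hr with compounds (up to 57.5 uM final), then stimulated with LPS (250 ng/mL final) plus ATP (1.25 mM final); secreted IL-1B measured by AlphaLISA after 16 hr, decreased signal indicating inhibition.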
HT1080-NT tox = kills 2HG-producing HT-1080-NT fibrosarcoma cells; hit rate 1.6% among 360,000; Potency, µM (doses to about 46.1 µM), for inactives: at the top dose activity, negative = less viability, usual class: cytotoxic; HT-1080-NT fibrosarcoma viability, CellTiter-Glo ATP luminescence, 48 h;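 note: NT is the 2HG producing partner of a matched IDH1 knockdown line; potency is the fitted concentration of half-maximal effect; 0% = DMSO-treated cells and -100% = media-only wells without cells; nearly all actives have a fitted effect of over 55% in size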
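Viability by CellTiter-Glo luminescence after 48 h compound exposure at 37C of HT-1080-NT cells (750/well, RPMI, 5% FBS). % activity scaled between DMSO wells and medium-only wells, then curve-fitted and categorized by curve class.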
HT1080 IDH1KD tx = kills HT-1080 cells with IDH1 knockdown; AID 686971; hit rate 2% among 360,000; HT-1080 IDH1 knockdown viability, ATP luminescence, 48 h; Potency, µM (top dose mostly 46.1 µM), for the others: top-dose activity, negative = toxicity, usual class: cytotoxic;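 note: potency is the fitted concentration of half-maximal effect; 0% = DMSO wells and -100% = cell-free medium wells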
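Knockdown cells (IDH1KD HT-1080) received compounds 2 h after plating at 750 cells/well and were kept 48 h at 37 °C in 5% FBS RPMI. A CellTiter-Glo luminescence read gave % activity for curve fitting.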
DT40 TDP1 no CPT = qHTS for Inhibitors of human tyrosyl-DNA phosphodiesterase 1 (TDP1): qHTS in cells in absence of CPT. DT40 Tdp1-/- hTDP1 cells, no CPT, ATP luminescence, 48 h. Potency, µM (doses to about 46.2 µM), without a hit: at the top dose activity change, negative = growth inhibition, hits mostly inhibitors. hit rate 15% among 420,000. AID 686978, 2013; note: potency is the fitted concentration of half-maximal effect; nearly all actives have a fitted effect of over 55% in size
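Growth kinetics read by CellTiter-Glo luminescence after ≥48 hr at 37 °C. Cells: DT40 Tdp1-/- stably carrying human TDP1, 400 per well, compound exposure in the absence of CPT (DMSO vehicle).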
DT40 TDP1 CPT = DT40-hTDP1 cell growth loss with CPT; AID 686979; chicken DT40 Tdp1-/-;hTDP1 cells + 20 nM CPT, ATP luminescence, 48 h; Potency, µM (series often up to 46.2 µM), for inactives: at the highest dose activity change, negative = growth inhibition, actives largely listed as inhibitors; hit rate 12% among 420,000; note: potency is the fitted concentration of half-maximal effect; nearly all actives have a fitted effect of over 55% in size
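Chicken DT40 Tdp1-/- cells complemented with human TDP1, 400 cells/well, exposed to compounds plus 20 nM camptothecin for at least 48 h at 37 C; viability read as ATP content by CellTiter-Glo luminescence.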
* marks the source's active call; other numbers are inactive results; i = inactive; ? = inconclusive; / = not tested or not shown; ! = repeats disagree; [ ] = remark or other dose. Unless noted, calls come from the whole dose curve; as a rule, active = well fitted curve in the direction sought with a large enough effect; inconclusive = small, poorly fitted or top-dose-only effect, or another doubt; inactive = no such curve, though single readings can be large; an effect the other way counts as inactive or inconclusive. Unless noted, % is set by controls: 0 for no effect and ±100 for the full control effect.

SMILES	IL-1B inflam inh	HT1080-NT tox	HT1080 IDH1KD tx	DT40 TDP1 no CPT	DT40 TDP1 CPT
Brc1cccc(CNc2nc3ccccc3n2CCN2CCCCC2)c1	-30	?	-27%	?	?
CCn1cc(C(=O)NCCc2ccc(Cl)cc2)c(=O)c2ccc(C)nc21	-4	2%	-1%	?	-23%
COc1cc(Br)cc(Br)c1OCC(=O)N/N=C/c1c(C)n(C)n(-c2ccccc2)c1=O	-9	12%	15%	4%	10%
Cc1cc(C(C)(C)C)oc1C(=O)N(CC(=O)NC1CCCC1)Cc1ccccc1Cl	?	-27%	?	13µM*	13µM*
COc1ccc2c(c1)c1c(c(=O)n(Cc3ccccc3)c(=O)n1Cc1ccccc1)n2C	/	/	/	-1%	-17%
CC1(C)C2CCC1(CS(=O)(=O)NC(CC(=O)O)c1cccc(Br)c1)C(=O)C2 (configuration not stated)	19	30%	15%	-15%	-12%
Cc1ccc(-c2cc(C(=O)N3CC4(C)CC3CC(C)(C)C4)no2)cc1 (configuration not stated)	17	0%	5%	10µM*	18µM*
Cc1cccc(OC(=O)c2cc(-c3ccc(Cl)cc3)on2)c1C	/	/	/	-14%	-11%
CC1CN(c2nc3ccccn3c(=O)c2/C=C(\C#N)C(N)=O)CC(C)O1 (configuration not stated)	-65*	?	1%	-3%	-2%
CCOC(=O)N1CCN(C(=O)CSCC(=O)Nc2nc(-c3ccc(C)cc3)cs2)CC1	6	8%	-3%	12µM*	16µM*
COc1ccccc1NC(=O)c1nnn(-c2ccc(F)cc2)c1C	/	/	/	12%	-16%
O=C(NC(Cc1ccccc1)C(=O)N1CCN(c2ccccc2O)CC1)c1ccccc1 (configuration not stated)	-8	-27%	-18%	16µM*	?
CCc1cnc2c(c1SCC(=O)c1ccc(OC)cc1)c(=O)n(C)c(=O)n2C	/	/	/	12µM*	12µM*
Cc1[nH]n(C(N)=S)c(=O)c1C(c1ccccc1)C(C#N)C#N (configuration not stated)	-10	18%	16%	1.5µM*	1.5µM*
COc1ccc(NC(=O)c2oc3ccccc3c2NC(=O)C2CC2)cc1	?	6%	-24%	?	?
COc1ccc(-c2cc(C(F)(F)F)nc(SCC(=O)NCCc3ccccc3)n2)cc1	/	/	/	?	-30%
CNC(=O)C(=O)Nc1ccc2c(c1)N(S(=O)(=O)c1cccs1)CCC2	0	-1%	7%	?	?
CC(C)NC(=O)C1(C)CSCC(=O)N1Cc1cccs1 (configuration not stated)	-24	4%	0%	1%	25%
COc1cc(OC)cc(C(=O)Nc2ccc3nc(N4CCCCC4)cc(C)c3c2)c1	/	/	/	16µM*	15µM*
CCCCNc1cccc2c1S(=O)(=O)N(CCCC)CC(COCc1ccccc1)O2 (configuration not stated)	2	-4%	-10%	16µM*	?
COc1ccc(CN2CC(=O)N3[C@H]4c5cc(C)ccc5OC[C@@H]4[C@H](c4ccccc4)[C@]3(C)C2=O)cc1	0	-1%	-9%	21µM*	?
COc1ccc(NC(=O)c2cnc(Nc3ccc(C)c(Cl)c3)c3ccccc23)c(OC)c1	/	/	/	-34%	-17%
Cc1csc(NC(=O)c2cc3c(C)nn(Cc4ccccc4Cl)c3s2)n1	6	?	?	16µM*	?
CCOc1ccc(S(=O)(=O)N(CC)CC(=O)NC2CC2)cc1	0	12%	11%	6%	0%
CC(=O)Nc1ccc(/C=C/C(=O)c2ccc3c(c2)OCCO3)cc1	-102*	?	?	?	?
SMILES	IL-1B inflam inh	HT1080-NT tox	HT1080 IDH1KD tx	DT40 TDP1 no CPT	DT40 TDP1 CPT
CCOC(=O)c1ccc(N=c2sc(C(=O)OC)cc(=O)n2Cc2ccc3c(c2)OCO3)cc1	-4	-18%	-12%	6.5µM*	6.5µM*
COc1ccc(CCN2C(=O)CSC2c2cccc([N+](=O)[O-])c2)cc1OC (configuration not stated)	-1	-10%	-13%	?	?
Cc1ccc(/C=C/c2nc3ccccc3c(=O)[nH]2)cc1	-11	-5%	-12%	?	?
O=C(CSc1nnnn1-c1ccccc1)Nc1ccc(Cl)cc1	-17	4%	9%	-23%	-7%
O=C(C1CCCN(S(=O)(=O)c2cccc3nsnc23)C1)N1CCc2ccccc21 (configuration not stated)	0	-23%	-29%	23µM*	?
O=C(CC1C(=O)NCCN1C(=O)c1ccc(Cl)cc1)Nc1ccc(F)cc1 (configuration not stated)	-3	-6%	1%	11%	1%
COc1ccc(C2SCC(=O)N2c2nnc(C34CC5CC(CC(C5)C3)C4)s2)cc1 (configuration not stated)	2	9%	-1%	?	?
Cc1c2cnn(-c3ccccc3)c(=O)c2c(C)n1CCCC(=O)Nc1cc(F)ccc1F	/	/	/	?	-14%
COc1ccc(-c2ccc(CN3C(CC(C)C)C(=O)N(Cc4cn(CC5CCCCC5)nn4)CCS3(=O)=O)cc2)cc1OC (configuration not stated)	-11	-15%	?	21µM*	23µM*
C/C(=N\NC(=O)c1cc(-c2cccc(OC(C)C)c2)nc2ccccc12)c1cccnc1	-3	-20%	?	?	10µM*
C=CCn1c(SCC(C)=O)nc2scc(-c3ccco3)c2c1=O	-5	-7%	-4%	13µM*	?
CCn1cc(CCCC(=O)NCc2cccc(OC)c2)c2ccccc21	?	2%	5%	?	?
CC(C)c1ccc(-c2nnn(Cc3nc4ccccc4s3)n2)cc1	24	1%	-6%	-19%	3%
COC(=O)c1c(C)oc2ccc(N(C(=O)c3ccncc3)S(=O)(=O)c3ccc(C)cc3)cc12	-7	2.6µM*	2.6µM*	2.1µM*	3.7µM*
CC[C@H](C)[C@@H](NC(=O)O[C@@H]1C(=O)c2cc(OC)ccc2O[C@H]1c1ccc(OC)c(Br)c1)C(=O)OC	?	0%	-1%	18µM*	?
Cc1ccc2ccc(C(Nc3ccccc3)c3ccccc3)c(O)c2n1 (configuration not stated)	47	-8%	?	6.5µM*	10µM*
O=C(NNC(=O)c1ccccc1O)c1ccc(S(=O)(=O)Nc2ccccc2F)cc1	70	23µM*	?	?	?
COc1cccc(N2CCN(c3ncc4c(n3)CCN(Cc3ccc(Br)cc3)C4)CC2)c1	/	/	/	9.2µM*	13µM*
O=C(CCn1c(=O)c2ccccc2n(Cc2ccc(F)cc2Cl)c1=O)NCc1ccc2c(c1)OCO2	/	/	/	?	-1%
Cc1ccccc1N(CC(=O)N1CCCCCC1)S(C)(=O)=O	16	0%	8%	0%	21%
Nc1ccn([C@@H]2O[C@H](CNCc3cccc(OC4CCCC4)c3)[C@@H](O)[C@H]2O)c(=O)n1	-2	2%	2%	6%	-3%
Cc1nn(-c2ccccc2)c(C)c1/C=N/NC(=O)CSc1nnc(SCc2ccc(Cl)cc2)s1	-5	-17%	?	15µM*	?

Screens deposited in PubChem BioAssay by National Center for Advancing Translational Sciences (NCATS).
